PubChem BioAssay AID504766 (The Scripps Research Institute Molecular Screening Center, 2011)
About 3,400 (1%) of roughly 340,000 compounds were called active. For the sample, actives were picked, then their nearest neighbours and some compounds at random. Unmarked numbers belong to inactive results.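 How the source made its calls: active means inhibition above the mean over all tested compounds plus 3 SD (cut at about 4.2% in these data); inactive means the rest.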

What follows are molecules tested against Nuclear receptor subfamily 0 group B member 1 (Homo sapiens) (UniProt P51843) (assay: DAX1 (NR0B1) inhibitors, primary screen, cell-based, HEK293, Gal4-DAX1, luciferase luminescence (AID 504766;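 further: 0% = DAX1-transfected cells with DMSO and 100% = empty-vector control cells with DMSO; inhibition shows as a rise in luminescence from relieved DAX1 repression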)). Details: HEK293 Gal4-DAX1 luciferase reporter, at 6.75 µM, stronger effect = higher value.
Sequence of Nuclear receptor subfamily 0 group B member 1 (Homo sapiens) (P51843 207-470 limits assumed): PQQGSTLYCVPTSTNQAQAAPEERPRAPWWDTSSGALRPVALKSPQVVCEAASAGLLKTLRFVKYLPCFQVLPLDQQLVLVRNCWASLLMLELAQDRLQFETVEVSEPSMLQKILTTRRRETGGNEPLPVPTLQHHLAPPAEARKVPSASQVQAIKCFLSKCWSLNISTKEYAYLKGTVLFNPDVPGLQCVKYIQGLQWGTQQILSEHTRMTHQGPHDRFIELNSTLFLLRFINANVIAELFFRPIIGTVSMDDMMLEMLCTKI
In the case of `COc1cc(SC)ccc1C(=O)N(Cc1ccccc1)c1ccccc1`, the inhibition is reported as -0.88%. `O=C(NCCOc1ccccc1)N1[C@H]2CC[C@@H]1C=C(c1ccc(F)cc1OCc1ccccc1)C2` gave an inhibition of 0.36%. Molecule `CN(C)c1ccc(-c2nnc(-c3cccnc3)o2)cc1` has an inhibition of 2.53%. `CCCOC(=O)c1[nH]c2c(c1C)C(=O)CC(c1cccs1)C2` (stereo not given) gave an inhibition of 1.32%. With `Cc1ccc(-c2ccc(/C=N/NC(=O)CN3CCOCC3)o2)cc1[N+](=O)[O-]` the inhibition was -1.47%. Work on `COc1ccccc1N1CCN(C(=O)c2cc3c(-c4ccc(Cl)cc4)nn(C)c3s2)CC1` yielded an inhibition of 2.84%. Molecule `Cc1nnc(SC(C)C(=O)c2c[nH]c3ccccc23)n1C1CC1` (stereo not given) has an inhibition of 0.71%. `NC(=O)C1(Nc2ccc(-c3ccccc3)cc2)CCCC1` gave an inhibition of 0.6%. For `Cn1c(COc2ccc(Cl)cc2)nc2ccccc2c1=O`, the inhibition was 0.73%. `Cc1ccc(NC(=O)Cn2sc3ccccc3c2=O)cc1` showed an inhibition of 2.09%. `Cc1cn([C@H]2C[C@H](O)[C@@H](CNC(=O)[C@H](N)Cc3cccnc3)O2)c(=O)[nH]c1=O` showed an inhibition of 0.07%. `COc1ccccc1-n1c(SCC(=O)Nc2ccc(Cl)cc2)nc(O)c(Cc2ccccc2)c1=O` was tested, and the inhibition was 1.11%. For `Cc1ccc(NC(=O)N2CCC(O)(c3cccnc3)CC2)cc1`, the inhibition was 4.28% (active). In the case of `N#Cc1c(NC(=O)C2CCCO2)sc2c1CCCCC2` (stereo not given), the inhibition is reported as 4.7% (active). `CCN(CC)C(=O)C1=C(C)N(Cc2ccc(F)cc2)C(=O)C(CC(=O)NCc2cccc3ccccc23)C1` (stereo not given) was tested, and the inhibition was -0.64%. Molecule `O=C1CC[C@@H](C(=O)N2CSC[C@@H]2C(=O)Nc2ccc(C(F)(F)F)cc2)N1` has an inhibition of 0.12%. Work on `CC(C)(CNC(=O)c1cc(=O)[nH]c2ccccc12)N1CCOCC1` yielded an inhibition of -0.11%. With `Cn1c(=O)n(C)c2cc(/C=N/NC(=O)c3cccc(Br)c3)ccc21` the inhibition was -2.01%. Molecule `CCc1cc(-c2nnn(CCC3COCCO3)c2CC)ccc1-c1cn(Cc2ccc3ccccc3c2)nn1` (stereo not given) has an inhibition of -3.79%. Molecule `O=C(CCCN1C(=O)C(c2ccccc2)Oc2cccnc21)Nc1ccccc1Br` (stereo not given) has an inhibition of 0.05%. In the case of `O=C(c1ccc(F)cc1)n1c(=S)nc2ccccn21`, the inhibition is reported as 5.47% (active). For `CC1CCN(C(=O)CSc2nnc(-c3ccco3)n2N)CC1`, the inhibition was 1.88%. With `O=C1c2ccccc2C(=O)c2c1cccc2N1CCN(Cc2ccccc2)CC1` the inhibition was 4.26% (active). `Cc1nc(-c2ccc(Cl)cc2)sc1C(=O)CBr` was tested, and the inhibition was -0.83%. `CCCc1ccc(S(=O)(=O)N2CCN(C(=O)c3cc(C)on3)CC2)cc1` was tested, and the inhibition was -0.87%. For `CCCCCCOC(=O)NCC(O)c1ccccc1` (stereo not given), the inhibition was 4.4% (active). With `COc1ccc(NC(=O)CN2C(=O)CSC2=O)cc1` the inhibition was 4.34% (active). Molecule `COc1ccc(-c2ccc(CN3C(CC(C)C)C(=O)N(Cc4cn(CC5CCCCC5)nn4)CCS3(=O)=O)cc2)cn1` (stereo not given) has an inhibition of -0.76%. `O=C(COc1ccc(Br)cc1)OCC(=O)c1ccc[nH]1` gave an inhibition of -1.15%. `O=C(CCC(=O)N1CCN(S(=O)(=O)c2ccccc2)CC1)NC1CCCc2ccccc21` (stereo not given) showed an inhibition of 0.76%. Molecule `N#Cc1ccsc1NC(=O)CN1CCN(S(=O)(=O)c2cc(Cl)ccc2Cl)CC1` has an inhibition of -0.1%. Work on `C=CCN1CCN(c2ccncc2S(=O)(=O)N2CCN(C)CC2)CC1` yielded an inhibition of 1.7%. In the case of `COc1ccc(NC2CCCN(C(=O)c3ccccc3-c3ncc[nH]3)C2)cc1` (stereo not given), the inhibition is reported as -0.18%. With `CN1CCN(c2ccncc2S(=O)(=O)N2CCCC2)CC1` the inhibition was 0.96%. Work on `C[C@H](CO)N1C[C@H](C)[C@@H](CN(C)S(=O)(=O)c2ccc(Oc3ccccc3)cc2)OCc2cn(nn2)CCCC1=O` yielded an inhibition of 0.27%. With `O=Cc1ccc(OCc2cn3ccccc3n2)cc1` the inhibition was 7.12% (active). With `Brc1ccccc1C1N=C(c2ccccc2)NO1` (stereo not given) the inhibition was 1.91%. Molecule `COc1ccc(CN2C(=O)C(CC(=O)NCCN3CCOCC3)CC(C(=O)N(C(C)C)C(C)C)=C2C)cc1` (stereo not given) has an inhibition of -0.44%. `CCCCCCC(=O)Nc1nc(C)c(-c2csc(Nc3cccc(OC)c3)n2)s1` showed an inhibition of 1.39%. `CC12C(=O)N(n3cnnc3)C(=O)C1C1C=CC2C1` (stereo not given) was tested, and the inhibition was 5.77% (active). In the case of `Oc1ccccc1-c1cc(-c2ccc(Cl)cc2)n[nH]1`, the inhibition is reported as 3.28%. Work on `NC(=O)CSc1nnc(-c2cccc(S(=O)(=O)N3CCOCC3)c2)o1` yielded an inhibition of 0.86%. In the case of `C[C@@H]1CN([C@H](C)CO)C(=O)CCCn2cc(nn2)CO[C@H]1CN(C)S(=O)(=O)c1ccc(Oc2ccccc2)nc1`, the inhibition is reported as 0.73%. Molecule `CC1(c2cccc(N)c2)OCCO1` has an inhibition of 0.74%. For `Cc1ccc(S(=O)(=O)NCCSc2ccccc2)cc1[N+](=O)[O-]`, the inhibition was -0.31%. `O=C(COc1ccccc1F)NNC(=O)c1cc(Br)ccc1Cl` showed an inhibition of 0.63%. Work on `O=C(Nc1ccc2oc(-c3ccccc3F)nc2c1)c1ccco1` yielded an inhibition of 2.35%. `CCCSc1nc(NCc2ccco2)c2c3c(sc2n1)COC(C)(CC)C3` (stereo not given) gave an inhibition of 1.15%. With `CSc1ncccc1C(=O)N1CCCC(Nc2ccc(F)c(F)c2)C1` (stereo not given) the inhibition was -0.54%. With `Nc1ccc(-c2nnc(-c3ccccc3)o2)cc1` the inhibition was 4.37% (active). With `OCCC#Cc1ccc(CN2CCN(Cc3ccsc3)C(CCO)C2)cc1` (stereo not given) the inhibition was 2.04%. Molecule `Cc1snc(SCc2c(F)cccc2Cl)c1C#N` has an inhibition of -1.64%. Work on `COc1ccc(-c2noc(CCCC(=O)NC3CCCC3)n2)cc1OC` yielded an inhibition of 0.14%. With `CCC1NC(=O)c2cccnc2-n2c1nc1ccc(C)cc1c2=O` (stereo not given) the inhibition was 0.22%. In the case of `Cc1csc(=O)n1CCC(=O)OCC(=O)Nc1ccc(N2CCOCC2)cc1`, the inhibition is reported as 0.99%.
